From article PMC6925144, “A prospective compound screening contest identified broader inhibitors for Sirtuin 1” (Scientific Reports, 2019)
The full ranking holds about 3,200 compounds; the median of “TSA(with NAD+) / Primary screening (TSA) / delta Tm (K)” is about -0.04, and the highest 2% start at about 0.37. The entries come from a sample that favours the highest values as a whole.

Molecular target: NAD-dependent deacetylase Sirtuin 1 (human, UniProt Q96EB6)
Test: primary screen, delta tm
Design: single well (n = 1, as 'the same TSA')
Conditions: 10 µM
Procedure: A total of 3,192 compounds extracted from the proposed lists were first screened by thermal shift assay (TSA), which determined a melting temperature shift (ΔTm) of Sirtuin 1 upon the addition of a test compound at a concentration of 10 µM (n = 1) with primary hit criteria of ΔTm > 0.45 K or ΔTm < −1.5 K. Primary hits (48 compounds) were retested in the same assay at three concentrations (5, 10, 20 µM, n = 4) for hit confirmation and for dose-dependency check. Secondary hits (41 compounds) were checked their selectivity for Sirtuin 1 based on counterscreening on unrelated protein targets (bovine carbonic anhydrase (CA) and recombinant SH2 domain of hABL1 kinase (ABL1)) at three different concentrations (5, 10, 20 µM, n = 4), which yielded 38 hit compounds, hereafter referred to as TSA hits. The TSA screening above was conducted in the absence of NAD+. As noted, the structure of Sirtuin 1 is different in the presence of NAD+ and substrate. The chemical profile of TSA hits found from the different conditions could be different. […] As a result, 39 TSA hits were found.

Chain of NAD-dependent deacetylase Sirtuin 1 (Q96EB6 2-747 limits assumed): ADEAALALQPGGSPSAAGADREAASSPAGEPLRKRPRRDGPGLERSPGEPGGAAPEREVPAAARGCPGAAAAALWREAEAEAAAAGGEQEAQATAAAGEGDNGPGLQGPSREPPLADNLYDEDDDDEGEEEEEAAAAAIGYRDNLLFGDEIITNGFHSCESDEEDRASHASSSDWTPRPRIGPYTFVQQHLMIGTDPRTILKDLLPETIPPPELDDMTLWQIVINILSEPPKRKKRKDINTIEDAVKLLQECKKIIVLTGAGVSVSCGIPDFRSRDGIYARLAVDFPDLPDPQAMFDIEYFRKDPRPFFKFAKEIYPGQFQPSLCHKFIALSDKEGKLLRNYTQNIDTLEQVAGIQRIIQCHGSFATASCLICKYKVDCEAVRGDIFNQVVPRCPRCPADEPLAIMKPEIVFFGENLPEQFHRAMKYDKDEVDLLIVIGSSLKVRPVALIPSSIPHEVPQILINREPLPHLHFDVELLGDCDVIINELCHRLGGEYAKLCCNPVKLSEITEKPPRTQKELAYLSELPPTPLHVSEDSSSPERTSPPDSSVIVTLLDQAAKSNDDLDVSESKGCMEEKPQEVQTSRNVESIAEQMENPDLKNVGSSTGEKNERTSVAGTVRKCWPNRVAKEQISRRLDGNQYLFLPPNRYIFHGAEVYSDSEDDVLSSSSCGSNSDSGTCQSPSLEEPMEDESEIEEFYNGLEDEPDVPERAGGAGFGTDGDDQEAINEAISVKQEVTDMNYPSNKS

| Compound | TSA(with NAD+) / Primary screening (TSA) / delta Tm (K) |
| --- | --- |
| Cn1cc(C(=O)O)c(-c2cccnc2)n1 | 0.06 |
| NCCC[C@@H](N)C(=O)O | -0.08 |
| COc1ccc(CNCc2c[nH]nc2-c2ccc(C)cc2)cc1OC | -0.13 |
| Cc1ccc(C(=O)Nc2ccc(NC(=O)NCC3CCCO3)cc2)cn1 (stereo not shown) | 0.55 |
| Cc1c(CCC#N)c(Cl)n2c(nc3ccccc32)c1C#N | -0.03 |
| O=C1NC(=S)N/C1=C\c1ccccc1OCc1ccc(C(=O)O)cc1 | 0.23 |
| CCn1cc(C2CCN(C(=O)Cc3cnc4ccccc4c3)CC2)cn1 | 0.68 |
| Cc1ccc(N(C)S(=O)(=O)c2cccc(C(=O)Nc3ccc4c(c3)C(=O)N(C)C4=O)c2)cc1 | 0.89 |
| C[C@@H](N)CCO | -0.05 |
| O=C(O)CCCc1ccc2c(c1)-c1ccccc1C2 | 0.06 |
| CN(Cc1nc(-c2cccnc2)no1)Cc1c[nH]nc1-c1cccnc1 | -0.01 |
| CC1(c2cccc(NC(=O)c3ccc4c(c3)CCC4)c2)NC(=O)NC1=O (stereo not shown) | -0.13 |
| O=C1CCCCC(C(=O)Nc2ccc(-c3nc4ccccc4[nH]3)cc2)N1 (stereo not shown) | 0.16 |
| CC1CCC(C(N)=O)CN1c1ncnc2ccsc12 (stereo not shown) | 0.05 |
| Cc1ccccc1-c1nnn(Cc2cc(=O)oc3c(C)c(C)ccc23)n1 | -0.18 |
| CNC(=O)CCNc1ccc2nnc(C(F)(F)F)n2n1 | 0.08 |
| CC(=O)c1ccc(NC(=O)C(C)OC(=O)c2cccc(S(=O)(=O)NC(C)C34CC5CC(CC(C5)C3)C4)c2)cc1 (stereo not shown) | 0.19 |
| CCc1c(C)c(C#N)c2nc3ccccc3n2c1Cl | -0.05 |
| CCC(=O)c1ccc(OCC(=O)NNC(=O)c2cc(C)oc2C)cc1 | -0.03 |
| CNc1cc(C)nc2c(-c3ccccc3)c(C(F)(F)F)nn12 | -0.12 |
| CN(C)Cc1ccc(C(=O)Nc2cccc(C(=O)NC3CC3)c2)cc1 | 0.01 |
| NC(=O)C1CCN(c2nc(CN3CCCCC3)nc3sc4c(c23)CCC4)CC1 | -0.19 |
| Cc1nc(N2CCC(C(N)=O)CC2)c2c3c(sc2n1)CCCC3 | 0.57 |
| NC1=C(c2nc3ccccc3[nH]2)C(=O)CN1c1ccc(CC(=O)O)cc1 | -0.03 |
| O=C1/C(=C/c2cccc(O)c2)Oc2cc(O)ccc21 | -0.14 |
| COc1ccc(N(C)S(=O)(=O)c2cccc(C(=O)Nc3ncc(C(N)=O)s3)c2)cc1 | -0.03 |
| COc1cccc(NC(=O)c2cccc(S(=O)(=O)N(C)c3ccc(C)cc3)c2)c1 | -0.06 |
| COc1ccc2nc(C)c(C(=O)NC34CC5CC(CC(C5)C3)C4)cc2c1 | -0.28 |

| Compound | TSA(with NAD+) / Primary screening (TSA) / delta Tm (K) |
| --- | --- |
| NC(=O)C1CN(c2nc(C3CC3)nc3sc4c(c23)CCCC4)CCO1 (stereo not shown) | -0.19 |
| O=C(CCc1ccccc1)NC1CCN(c2ccc([N+](=O)[O-])c3cccnc23)CC1 | -0.21 |
| Cc1ccccc1CNC(=O)CSc1nc2ccsc2c(=O)n1C | -0.22 |
| COc1cc(-c2nc(-c3ccccc3)c(-c3ccccc3)[nH]2)ccc1OS(=O)(=O)c1ccc(C)cc1 | 0.05 |
| Cc1nc(N2CCC(C(N)=O)CC2)c2c3c(sc2n1)CCC3 | 0.01 |
| Cc1ccc(S(=O)(=O)N2CCCCC2)cc1NC(=O)COC(=O)c1ccccc1SCC(=O)N1CCCC1 | -0.01 |
| CC(=O)N1N=C(c2ccccc2)CC1c1ccc(Br)cc1 (stereo not shown) | -0.08 |
| O=C1/C(=C/c2ccc(Br)cc2F)Cc2c(O)cccc21 | 0.11 |
| COc1ccc(/C=C2/Oc3cc(O)ccc3C2=O)c(OC)c1 | 0.12 |
| CN(c1ccccc1)S(=O)(=O)c1cccc(NC(=O)c2cccc(C#N)c2)c1 | 0.08 |
| Cc1ccc(N(C)S(=O)(=O)c2cccc(C(=O)Nc3ccccc3Cl)c2)cc1 | -0.13 |
| Cc1ccc2nc(-c3ccccc3)c(N)n2c1 | 0.38 |
| COc1ccc(N(C)S(=O)(=O)c2cccc(C(=O)Nc3ccc(Br)cc3)c2)cc1 | 1.36 |
| COc1ccc(N2C(=O)/C(=C/NNC(=O)C34CC5CC(CC(C5)C3)C4)c3ccccc3C2=O)cc1 | 0.18 |
| CN(c1ccccc1)S(=O)(=O)c1ccc(C(=O)Nc2cccc(S(=O)(=O)N3CCOCC3)c2)cc1 | -0.01 |
| Cc1noc(C(C)N2CCN(Cc3cccc(C(N)=O)c3)CC2)n1 (stereo not shown) | -0.03 |
| NC(=O)C1CCN(c2nc(CSc3ccccc3)nc3sc4c(c23)CCCC4)CC1 | 2.22 |
| Cc1ccc(N(C)S(=O)(=O)c2cccc(C(=O)Nc3ccccc3C(F)(F)F)c2)cc1 | -0.09 |
| O=C(CSc1nnnn1-c1ccc(O)cc1)N1N=C(c2ccc3ccccc3c2)CC1c1ccccc1 (stereo not shown) | 0.66 |
| COCC(C)N (stereo not shown) | -0.04 |
| CN(c1ccccc1)S(=O)(=O)c1cccc(NC(=O)CCc2c[nH]c3ccccc23)c1 | 0.32 |
| CCOc1ccc(/C=C(/C#N)C(=O)c2c[nH]c3cc(F)ccc23)cc1 | -0.03 |
| NC(=O)NCCCCC(=O)Nc1cccc(C(F)(F)F)c1 | 0.08 |
| N#CC(C(=O)c1ccc(NS(=O)(=O)c2ccccc2)cc1)c1nc(-c2ccccn2)cs1 (stereo not shown) | 0.47 |
| Cc1ccc(C23CC4CC(CC(C(=O)OCC(=O)Nc5ccc(S(N)(=O)=O)cc5)(C4)C2)C3)cc1 | 0.29 |
| O=C(CCc1nc2ccccc2c(=O)[nH]1)Nc1ccc(N2CCN(Cc3ccccc3)CC2)cc1 | 0.03 |
| COc1ccc(-c2cc(NC(=O)CCNC(=O)c3ccc(Cl)cc3)ccc2OC(F)F)cc1 | 0.45 |
